Screening results (PubChem BioAssay)
Shown are actives, neighbours in structure and some others; about 3.6% of the full set was active somewhere.
mHTT-CaM PPI inh – mutant huntingtin-calmodulin interaction inhibitors – biochemical, AlphaScreen, primary screen; AlphaScreen His-mHTT/GST-CaM binding, luminescence; inhibition, % at 15 µM; actives 3.6% (n = 190,000); AID 1671202, 2021; P42858;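 also: 0% = both proteins with DMSO and 100% = one protein alone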
Target sequence (P42858 whole entry, looked up, stated change not applied): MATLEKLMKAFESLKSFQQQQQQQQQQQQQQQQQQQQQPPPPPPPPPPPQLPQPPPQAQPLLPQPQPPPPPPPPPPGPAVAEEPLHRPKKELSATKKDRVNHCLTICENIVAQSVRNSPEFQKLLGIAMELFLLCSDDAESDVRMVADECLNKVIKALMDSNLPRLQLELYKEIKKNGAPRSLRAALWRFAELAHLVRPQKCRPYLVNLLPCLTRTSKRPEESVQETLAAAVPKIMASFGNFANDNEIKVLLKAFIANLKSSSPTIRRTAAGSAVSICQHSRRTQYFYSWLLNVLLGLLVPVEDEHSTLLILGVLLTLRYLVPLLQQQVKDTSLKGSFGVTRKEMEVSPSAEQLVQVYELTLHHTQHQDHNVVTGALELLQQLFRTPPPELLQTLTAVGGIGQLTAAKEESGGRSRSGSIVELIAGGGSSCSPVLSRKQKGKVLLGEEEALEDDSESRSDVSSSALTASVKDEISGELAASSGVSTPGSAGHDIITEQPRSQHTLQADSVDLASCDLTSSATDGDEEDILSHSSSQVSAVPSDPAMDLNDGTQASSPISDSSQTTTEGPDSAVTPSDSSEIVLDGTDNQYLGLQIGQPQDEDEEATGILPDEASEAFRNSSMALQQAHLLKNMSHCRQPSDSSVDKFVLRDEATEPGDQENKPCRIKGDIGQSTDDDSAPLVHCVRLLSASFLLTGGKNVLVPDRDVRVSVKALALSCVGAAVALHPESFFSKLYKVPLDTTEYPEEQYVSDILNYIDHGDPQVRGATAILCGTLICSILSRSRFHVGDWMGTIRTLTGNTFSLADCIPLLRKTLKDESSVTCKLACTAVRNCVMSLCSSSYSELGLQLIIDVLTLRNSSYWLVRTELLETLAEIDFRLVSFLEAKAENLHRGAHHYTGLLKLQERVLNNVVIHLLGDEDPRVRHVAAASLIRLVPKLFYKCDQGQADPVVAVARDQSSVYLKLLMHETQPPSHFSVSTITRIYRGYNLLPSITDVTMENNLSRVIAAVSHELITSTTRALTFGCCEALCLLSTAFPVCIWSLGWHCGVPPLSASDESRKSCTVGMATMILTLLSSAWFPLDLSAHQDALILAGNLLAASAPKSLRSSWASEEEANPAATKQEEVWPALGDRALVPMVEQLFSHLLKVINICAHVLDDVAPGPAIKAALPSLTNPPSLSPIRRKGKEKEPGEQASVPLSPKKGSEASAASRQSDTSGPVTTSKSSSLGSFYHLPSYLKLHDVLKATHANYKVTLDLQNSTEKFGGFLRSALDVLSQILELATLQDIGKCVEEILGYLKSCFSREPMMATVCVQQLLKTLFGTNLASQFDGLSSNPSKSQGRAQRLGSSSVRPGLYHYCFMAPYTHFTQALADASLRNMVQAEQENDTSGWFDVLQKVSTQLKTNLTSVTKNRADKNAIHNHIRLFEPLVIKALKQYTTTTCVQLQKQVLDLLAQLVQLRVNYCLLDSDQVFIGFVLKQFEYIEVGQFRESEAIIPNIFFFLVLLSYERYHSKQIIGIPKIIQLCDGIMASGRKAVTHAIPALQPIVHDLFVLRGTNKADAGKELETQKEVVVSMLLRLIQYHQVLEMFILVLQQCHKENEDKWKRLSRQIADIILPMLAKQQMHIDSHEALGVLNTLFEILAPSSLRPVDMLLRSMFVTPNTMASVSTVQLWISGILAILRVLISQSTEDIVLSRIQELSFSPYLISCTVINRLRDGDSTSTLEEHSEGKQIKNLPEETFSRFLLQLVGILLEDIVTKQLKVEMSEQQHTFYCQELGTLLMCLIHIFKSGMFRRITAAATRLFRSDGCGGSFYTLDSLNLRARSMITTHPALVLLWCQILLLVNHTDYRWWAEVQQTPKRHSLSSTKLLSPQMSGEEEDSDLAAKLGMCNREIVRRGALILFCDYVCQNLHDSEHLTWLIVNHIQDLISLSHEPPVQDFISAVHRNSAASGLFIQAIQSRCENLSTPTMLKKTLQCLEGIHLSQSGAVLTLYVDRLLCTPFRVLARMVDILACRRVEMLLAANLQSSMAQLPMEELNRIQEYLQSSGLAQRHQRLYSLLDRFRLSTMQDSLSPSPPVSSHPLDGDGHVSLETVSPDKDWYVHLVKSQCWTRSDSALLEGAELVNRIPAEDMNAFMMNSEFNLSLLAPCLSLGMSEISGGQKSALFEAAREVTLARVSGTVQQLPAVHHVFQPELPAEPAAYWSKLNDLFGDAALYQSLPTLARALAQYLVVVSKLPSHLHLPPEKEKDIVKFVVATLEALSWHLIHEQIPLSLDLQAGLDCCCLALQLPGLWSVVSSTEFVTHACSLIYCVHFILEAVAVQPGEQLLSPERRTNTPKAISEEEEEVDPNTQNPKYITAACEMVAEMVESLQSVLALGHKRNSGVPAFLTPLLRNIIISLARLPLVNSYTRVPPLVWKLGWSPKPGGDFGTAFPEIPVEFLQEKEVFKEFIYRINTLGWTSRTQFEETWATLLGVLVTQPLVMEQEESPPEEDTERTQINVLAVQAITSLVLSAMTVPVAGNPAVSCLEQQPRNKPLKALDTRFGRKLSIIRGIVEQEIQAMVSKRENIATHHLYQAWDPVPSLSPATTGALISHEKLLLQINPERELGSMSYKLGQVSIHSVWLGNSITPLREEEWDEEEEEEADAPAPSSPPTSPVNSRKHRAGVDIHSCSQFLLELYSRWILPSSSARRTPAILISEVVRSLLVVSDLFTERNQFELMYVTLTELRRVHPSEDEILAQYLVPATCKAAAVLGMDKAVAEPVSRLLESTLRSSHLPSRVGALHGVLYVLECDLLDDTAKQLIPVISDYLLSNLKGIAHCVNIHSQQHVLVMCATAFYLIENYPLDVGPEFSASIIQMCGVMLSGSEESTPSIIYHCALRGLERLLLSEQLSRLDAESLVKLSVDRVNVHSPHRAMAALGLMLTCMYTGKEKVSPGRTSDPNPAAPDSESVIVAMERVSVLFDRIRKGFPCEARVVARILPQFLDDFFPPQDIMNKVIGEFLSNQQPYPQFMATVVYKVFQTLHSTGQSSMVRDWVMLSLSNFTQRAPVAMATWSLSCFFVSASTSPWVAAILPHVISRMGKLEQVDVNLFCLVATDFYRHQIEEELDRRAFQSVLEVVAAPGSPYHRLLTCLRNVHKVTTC
Pf apPOL inh – Pf-apPOL inhibitors, biochemical, fluorescence | Recombinant Pf-apPOL, molecular beacon fluorescence, 1.5 h | actives 0.25% (n = 210,000) | Plasmodium falciparum apicoplast DNA polymerase (apPOL) | AID 1794808, 2022 | inhibition, % at 10 µM
* = called active by the depositor. Rule as the data show it: active = inhibition above about 50%; inactive = the rest.

How did O=C(CCC1CCCC1)NCc1ccc2[nH]c3c(c2c1)CCCC3 do in these assays?
mHTT-CaM PPI inh: 100.2*; Pf apPOL inh: -15.2

How did Cc1ccc(S(=O)(=O)N2CCCC(C)(C(=O)NCc3ccc(F)cc3)C2)c(C)c1 (centres undefined) do in these assays?
mHTT-CaM PPI inh: 29.0; Pf apPOL inh: -13.4

How did COc1cccc(C2C3CN(Cc4ccccc4)CC=C3C(C(=O)O)=C(N)C2(C#N)C#N)c1 (centres undefined) do in these assays?
mHTT-CaM PPI inh: 47.0; Pf apPOL inh: 93.7*

Results for Cc1ccc(NC(=O)c2cc3cc(Br)ccc3oc2=O)c(Br)c1 ?
mHTT-CaM PPI inh: -2.0; Pf apPOL inh: 85.0*

How did O=C(c1ccc(OCC2CCCN(C(=O)C3CCC3)C2)cc1)N1CCCC1 (centres undefined) do in these assays?
mHTT-CaM PPI inh: -4.1; Pf apPOL inh: -2.8

Results for O=C(Nc1ccc(N2CCCCC2)cc1)c1ccccc1[N+](=O)[O-] ?
mHTT-CaM PPI inh: 19.5; Pf apPOL inh: -30.1

Results for O=C(O)C(O)Cc1ccc(O)c(O)c1 (centres undefined) ?
Pf apPOL inh: 84.3*

How did COc1ccc(Cl)cc1NC(=O)c1c(NCc2ccncc2)sc2c1CCCC2 do in these assays?
mHTT-CaM PPI inh: 79.0*; Pf apPOL inh: -20.1

How did O=C(Cn1c(-c2ccccc2F)nc2ccccc2c1=O)Nc1ccc(F)c(Cl)c1 do in these assays?
mHTT-CaM PPI inh: 91.0*; Pf apPOL inh: -0.8

How did CCCC(=O)Nc1nc2n(n1)C(c1ccccc1)C=C(c1ccccc1)N2 (centres undefined) do in these assays?
mHTT-CaM PPI inh: 44.0; Pf apPOL inh: 1.4

What do the screens show for `COc1ccc(NC(=O)Cn2c(C(F)(F)F)nc3ccccc32)cc1`?
mHTT-CaM PPI inh: 0.0; Pf apPOL inh: -3.6

Results for O=C(Nc1ccccc1C(F)(F)F)N1CCC2(CC1)Nc1ccccc1-n1cccc12 ?
mHTT-CaM PPI inh: 36.2; Pf apPOL inh: -0.2

How did CCc1cccc2c3c([nH]c12)CCC(NC(=O)CC1C=CCC1)C3 (centres undefined) do in these assays?
mHTT-CaM PPI inh: 56.6*; Pf apPOL inh: 9.6

How did O=C(NC1(C(F)(F)F)Oc2ccccc2O1)N1CCOCC1 do in these assays?
mHTT-CaM PPI inh: 4.0; Pf apPOL inh: -4.3

How did O=C(Nc1ccccc1C(F)(F)F)OCCCN1CCC2(CCC(c3ccccc3)CC2)C1=O (centres undefined) do in these assays?
mHTT-CaM PPI inh: 92.6*; Pf apPOL inh: 0.3

Results for O=C(c1ccc(Cl)cc1)N(c1ccc(Cl)cc1)C1C=CS(=O)(=O)C1 (centres undefined) ?
mHTT-CaM PPI inh: 1.0; Pf apPOL inh: -0.4

Results for CCOc1ccccc1N1CCN(Cc2cc3c(cc2[N+](=O)[O-])OCO3)CC1 ?
mHTT-CaM PPI inh: 51.0*; Pf apPOL inh: -2.2

What do the screens show for `COc1cccc(NC(=O)N2CCCc3ccccc32)c1`?
Pf apPOL inh: -10.8

How did Cc1ccc(-c2csc(/C(C#N)=C/c3cccc(O)c3)n2)cc1 do in these assays?
mHTT-CaM PPI inh: 97.1*; Pf apPOL inh: -3.8

What do the screens show for `Cc1ccccc1OCC(=O)N1CCN(C2=CC3=NCC(C)N3C=N2)CC1` (centres undefined)?
mHTT-CaM PPI inh: 99.5*; Pf apPOL inh: 0.8

What do the screens show for `Cc1ccc(CNc2ccc3c(c2)OCO3)c(C)c1`?
mHTT-CaM PPI inh: 100.3*; Pf apPOL inh: 1.5

Results for Nc1c(C(=O)Nc2nccs2)sc2nc3c(cc12)CCC3 ?
mHTT-CaM PPI inh: 25.8; Pf apPOL inh: -8.6

How did Cn1nc(C(=O)NCc2ccccc2)c2c1CCN(C(=O)Cc1ccc(F)cc1)C2 do in these assays?
mHTT-CaM PPI inh: 78.0*; Pf apPOL inh: -5.7

Results for CC(C)S(=O)(=O)c1ccc(C(=O)Nc2nc(-c3ccncc3)cs2)cc1 ?
mHTT-CaM PPI inh: -7.3; Pf apPOL inh: 2.9

What do the screens show for `O=C1C([N+](=O)[O-])=C(O)c2cccc3cccc1c23`?
Pf apPOL inh: 70.3*

How did Cc1ccc(C(=O)Nc2ccccc2CO)cc1C do in these assays?
mHTT-CaM PPI inh: -8.4; Pf apPOL inh: -0.7

What do the screens show for `O=C(Nc1cccc([N+](=O)[O-])c1)c1ccc2nc(N3C(=O)CCC3=O)sc2c1`?
mHTT-CaM PPI inh: 4.3; Pf apPOL inh: -4.5

Results for CCCn1ccc2oc(C)c(C(=O)N3CCN(c4cccc(C)c4)CC3)c2c1=O ?
mHTT-CaM PPI inh: 66.8*; Pf apPOL inh: -0.2

What do the screens show for `COc1cc(OC)cc(C(=O)Nc2ccc(Br)cc2C(=O)O)c1`?
mHTT-CaM PPI inh: -6.1; Pf apPOL inh: -8.7

What do the screens show for `O=C(O)c1ccc(-n2c(/C=C/c3ccc([N+](=O)[O-])cc3)nc3ccccc3c2=O)cc1`?
mHTT-CaM PPI inh: -5.7; Pf apPOL inh: -4.7

What do the screens show for `COc1ccc(OC)c(NC(=O)c2c(NCc3ccncc3)sc3c2CCC3)c1`?
mHTT-CaM PPI inh: 88.0*; Pf apPOL inh: -14.9

How did COC(=O)c1ccc(C(=O)Nc2nnc(-c3cc(Cl)ccc3Cl)o2)cc1 do in these assays?
mHTT-CaM PPI inh: -23.8; Pf apPOL inh: -3.7

Results for CC1=NN(c2nc(-c3ccc(C)cc3)cs2)C(=O)/C1=C/c1ccc(N(C)C)cc1 ?
mHTT-CaM PPI inh: 56.0*; Pf apPOL inh: -9.0

Results for CN1CCN(c2ncncc2N2CCC(C(=O)NC3CCCCC3)CC2)CC1 ?
mHTT-CaM PPI inh: 8.5; Pf apPOL inh: -4.0

What do the screens show for `Cc1cc(C)c(S(=O)(=O)N2CCCC2=O)c(C)c1`?
mHTT-CaM PPI inh: -11.1; Pf apPOL inh: -12.0

Results for Cc1ccccc1C(=O)Nc1ccc(N2CCCC2)cc1 ?
mHTT-CaM PPI inh: 33.5; Pf apPOL inh: -33.7

What do the screens show for `N#C/C(=C\c1cccc(F)c1)c1nc2ccccc2[nH]1`?
mHTT-CaM PPI inh: 100.0*; Pf apPOL inh: -4.0

What do the screens show for `O=c1[nH]c(CN2CCCCC2)nc2c1oc1ccccc12`?
mHTT-CaM PPI inh: 4.0; Pf apPOL inh: 69.3*

What do the screens show for `Cc1ccc(N2CCN(C(=O)c3ccccc3[N+](=O)[O-])CC2)cc1C`?
mHTT-CaM PPI inh: 15.6; Pf apPOL inh: 0.3

Results for Cc1ccc(S(=O)(=O)N=Cc2ccc(F)cc2)cc1 ?
mHTT-CaM PPI inh: 23.0; Pf apPOL inh: -0.5

Results for CCc1ccccc1N(CC(=O)Nc1ccc(F)cc1F)S(=O)(=O)c1ccccc1 ?
mHTT-CaM PPI inh: 81.2*; Pf apPOL inh: -8.2

What do the screens show for `N#Cc1c(-c2ccccc2)cc(-c2cccs2)nc1Br`?
mHTT-CaM PPI inh: -9.0; Pf apPOL inh: -4.3

What do the screens show for `O=C(/C=C/c1ccc2c(c1)OCO2)Nc1c2c(nn1-c1ccc(Cl)cc1)CSC2`?
mHTT-CaM PPI inh: 25.0; Pf apPOL inh: -5.8

Results for Cc1nnc(-c2ccc3ccn(CC(=O)Nc4ccccc4F)c3c2)o1 ?
mHTT-CaM PPI inh: -7.4; Pf apPOL inh: 4.7

What do the screens show for `COc1cc(/C=C2/C(=O)N(c3ccccc3)N=C2C)cc(Br)c1O`?
mHTT-CaM PPI inh: 55.0*; Pf apPOL inh: 7.1

Results for Cc1nnc(Nc2ccc(Cl)c(Cl)c2)[nH]c1=O ?
mHTT-CaM PPI inh: 2.0; Pf apPOL inh: 2.3

What do the screens show for `Cc1occc1C(=O)Nc1ccccc1NC(=O)c1ccoc1C`?
mHTT-CaM PPI inh: 9.1; Pf apPOL inh: 4.2
